Assay results from PubChem BioAssay (NCI).
Compounds without any hit were thinned out: in the full panel of roughly 83,000, 20% have a hit.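 Method: cells in 96-well plates; compound added at one concentration; 48 h incubation; percent growth measured; values under 10 scored active.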 Calls of active or inactive are those of the source.

Test system: HL-60(TB) leukemia
Assay: NCI-60 one-dose screen, 48 h (100 = growth as untreated, 0 = no growth, -100 = all killed)
Conditions: 10 µM unless noted

| SMILES | growth |
| --- | --- |
| CC(=O)c1ccc(Nc2nc(SCCC(C)C)nc(-c3ccc(F)cc3)c2C#N)cc1 | 91.8% (inactive) |
| CCCCn1c(O)c(N=Nc2nc(-c3cc4ccccc4oc3=O)cs2)c2cc(Br)ccc21 | 101% (inactive) |
| CCOC(=O)/C(F)=C/C1CC1C(c1ccccc1)c1ccccc1 (stereo not drawn) | -7.32% (active) |
| COc1ccc(-c2nc3ccc(-c4nnc(SCc5ccccc5)o4)cc3[nH]2)cc1 | 16.3% (inactive) |
| O=c1onc(-c2cc3ccccc3nc2Cl)n1-c1cccc2ccccc12 | 33.5% (inactive) |
| N/C(=N\c1nc2ccccc2s1)NC(=O)Nc1ccccc1Br | -28.5% (active) |
| COc1ccc(-c2nnc3c(/C=C/c4ccc(Br)cc4)nc4ccccc4n23)cc1 | 3.92% (active) |
| COc1cc(CNC(=O)C[C@H](C)CCC=C(C)C)ccc1OCc1cn(-c2ccc(Br)cc2)nn1 | 88.4% (inactive) |
| O=C(/C=C/c1ccc(-c2ccccc2)cc1)c1nc2ccccc2n1Cc1ccc(F)cc1 | 21.1% (inactive) |
| Cn1cc(-c2cc(N)n3nc(-c4c[nH]c5ccccc45)cc3n2)c2cc(F)ccc21 | 7.1% (active) |
| COc1ccc(-c2ccc(SCC(=O)Nc3ccc(C#N)cc3)nn2)cc1 | 95.8% (inactive) |
| COc1cc(-c2nc3ccc(C)cc3[nH]2)ccc1OCc1nnc(-c2ccc(Br)cc2)o1 | -34.8% (active) |
| Cc1cccc(NC(=O)[C@]23CCC(C)(C)CC2C2=CCC4[C@@]5(C)C[C@@H](O)[C@H](O)[C@@](C)(CO)C5CC[C@@]4(C)[C@]2(C)CC3)c1 (stereo partly drawn) | -14.4% (active) |
| COc1ccc(C2=NN(C(=O)[C@H]3[C@@H](c4ccco4)c4sc(=O)[nH]c4S[C@@H]3C)C(c3ccc4ccccc4c3)C2)cc1 (stereo partly drawn) | 2.93% (active) |
| COC(=O)c1cc(C(=O)C(C)(C)C)n2c3ccccc3c3ccccc3c12 | 90.4% (inactive) |
| N#Cc1ccc(NC(=O)CSc2ccc(-c3ccc(Br)cc3)nn2)cc1 | 82.9% (inactive) |
| O=C1c2ccccc2C(=O)c2c1c(C(=O)c1ccc(Cl)cc1)n1c2ccc2c3ccccc3ccc21 | 109% (inactive) |
| Cc1ccc(-n2c(-c3cc4ccccc4nc3Cl)noc2=O)cc1 | 85.1% (inactive) |
| FC(F)(F)CN1CCN(CCn2c(C(F)(F)F)cc3c(Cl)ncnc32)CC1 | -65.2% (active) |
| O=C(N=Nc1c(O)[nH]c2ccc(Cl)cc12)c1ccc2nc(-c3ccccc3)[nH]c2c1 | 72.5% (inactive) |
| CN1CCN(CCS(=O)(=O)Nc2cc(-c3ccc4ncnc(Nc5ccc(F)c(Cl)c5)c4c3)cnc2Cl)CC1 | 19.2% (inactive) |
| Clc1cccc(N/N=C/c2c[nH]c3ccc(Br)cc23)n1 | 5.14% (active) |
| COc1ccc(NC(=O)Cn2c(/C=C/c3ccc(N(C)C)cc3)nc3ccccc3c2=O)cc1 | 82.2% (inactive) |
| O=C(c1ccc(Cl)cc1)C1[C@H](c2ccccc2Cl)[C@@H](c2ccccc2)NC12C(=O)Nc1ccc(Br)cc12 (stereo partly drawn) | -43.7% (active) |
| CN1CCc2c(sc3ncnc(N/N=C/c4ccc5ccccc5c4)c23)C1 | -14.6% (active) |
| N/C(=N\c1nc2ccccc2s1)NC(=O)Nc1ccccc1F | -5.29% (active) |
| Cc1noc2c(Cc3ccc([N+](=O)[O-])cc3)nn(CC(=O)N/N=C/c3ccc(Br)cc3)c(=O)c12 | 95.4% (inactive) |
| Cc1cc(=O)oc2cc(OCC(O)CNN3C(=O)c4cccc5c(N6CCN(C)CC6)ccc(c45)C3=O)ccc12 (stereo not drawn) | 113% (inactive) |
